# From PubChem BioAssay (NCATS)
# Inconclusive results are not listed. Entries that show only a call come without a potency. Calls of active or inactive are those of the source. Calls come from the whole dose curve; as a rule, active = well fitted curve in the direction sought with a large enough effect; inconclusive = small, poorly fitted or top-dose-only effect, or another doubt; inactive = no such curve, though single readings can be large; an effect the other way counts as inactive or inconclusive.
# How the values were obtained:
# [1] = target: Aldehyde dehydrogenase, mitochondrial (Homo sapiens) (UniProt P05091); assay: qHTS for Inhibitors of the Aldehyde Dehydrogenase Family (ALDH2) Primary screen (AID 2061308); settings: ALDH2 enzyme inhibition qHTS, 1536-well; series mostly up to 56 µM; note: nearly all actives have a fitted effect of over 55% in size
# [2] = target: Retinaldehyde dehydrogenase 3 (Homo sapiens) (UniProt P47895); assay: qHTS for Inhibitors of the Aldehyde Dehydrogenase Family (ALDH1A3) Primary screen (AID 2061315); settings: ALDH inhibition qHTS; series mostly up to 56 µM
Compound,Potency [1],Potency [2]
COc1ccc(-c2nnc3n2N=C(c2cccc(OC)c2)CS3)cc1,inactive,inactive
O=C(OCC#CCSc1nnc(-c2cccc(F)c2)o1)c1ccc(F)cc1,inactive,inactive
COc1ccc(NC(=O)c2cc(-c3ccc(C)c(C)c3)nc3ccccc23)cc1,inactive,inactive
Cc1cc(C)nc(NC(=S)N2CCN(c3nc(C)cnc3C)CC2)c1,inactive,inactive
Cc1cc(C)nc(NC(=S)N2CCN(c3ccc4ccccc4n3)CC2)c1,inactive,inactive
S=C(NCCCc1cnc[nH]1)NCCN(Cc1ccc(Cl)c(Cl)c1)c1ccc(Br)cn1,inactive,inactive
Cn1ccc2cc(-c3ccc4ncnc(NCc5cccc(F)c5)c4c3)ccc21,inactive,inactive
NC(=O)c1cccc(-c2noc(-c3ccccc3F)n2)c1,inactive,inactive
CC(C)(C)N=Cc1c(-c2ccccc2)no[n+]1[O-],inactive,inactive
CCOC(=O)c1c(-c2ccc(OC)cc2)csc1NC(=O)C1CCCO1 (stereo not given),inactive,inactive
O=C(OCC#CCSc1nnc(-c2cccc3ccccc23)o1)c1ccc(SC(F)(F)F)cc1,inactive,inactive
FC(F)(F)c1ccccc1-c1nc(NCc2cccs2)c2ccccc2n1,inactive,inactive
CC(=O)Nc1sc2c(c1-c1ccccc1F)CCNC2,inactive,inactive
O=C(Nc1cc(C(F)(F)F)ccc1Cl)[C@H](O)CCc1ccccc1,inactive,inactive
CC[C@@H]1C[C@]1(NC(=O)[C@@H]1C[C@@H]2CN1C(=O)[C@H](C(C)(C)C)NC(=O)OCC(C)(C)CCCCc1cccc3c1CN(C3)C(=O)O2)C(=O)NS(=O)(=O)C1CC1,inactive,inactive
Nc1ccc(S(=O)(=O)N2CCCN(S(=O)(=O)c3ccc4c(c3)OCCO4)CC2)cc1,inactive,inactive
O=C1c2ccccc2C(=O)N1C1CCCCC1,inactive,inactive
COc1cccc(-c2ccc3ncnc(NCc4cccnc4)c3c2)c1,inactive,inactive
C#CCOc1cc(C2=Nn3c(nnc3-c3ccc(OCC(C)=O)cc3)SC2)ccc1OC,inactive,inactive
N/C(=N\c1nnc(-c2ccncc2)s1)Nc1ccc(F)c(C(F)(F)F)c1,inactive,inactive

Compound,Potency [1],Potency [2]
N#Cc1ccc(NS(=O)(=O)c2ccc3c(c2)CCC(=O)N3)cc1,inactive,inactive
Oc1ccc(/C=C/c2ccccc2F)c2cccnc12,inactive,inactive
CCOC(=O)C1CCN(C(=O)C(C)(C)NC(=O)Nc2ccc(Oc3ccccc3)cc2)CC1,inactive,inactive
O=C(Nc1ccc(Cl)c(Cl)c1)Nc1nnc(C2CCCCC2)s1,inactive,inactive
O=C(CNC(=O)c1cccc(Cl)c1)OC(C(=O)Nc1cc(C(F)(F)F)ccc1Cl)c1ccccc1 (stereo not given),inactive,inactive
Cc1ccnc(NC(=S)NC2CCCN(c3cccc(C(F)(F)F)c3)C2)c1 (stereo not given),inactive,inactive
Cn1cccc1CN=C1NC2=C(C(=O)CCC2)C(c2[nH]ncc2Cl)N1 (stereo not given),inactive,inactive
CC(=O)Nc1sc2c(c1-c1ccc(Cl)cc1)CCNC2,inactive,inactive
O=C(COC(=O)CNC(=O)c1ccccc1)Nc1ccccc1Cl,inactive,inactive
Cc1ccc2c(c1)/C(=C\c1cc(Cl)c(O)c(Cl)c1)C(=O)N2,inactive,inactive
COc1ccc(OC)c(-c2nnc3n2N=C(c2ccc(OC)c(OC4CCCC4)c2)CS3)c1,inactive,inactive
Fc1cnc(-c2ccccc2C(F)F)nc1NCc1ccc(-c2cccnc2)cc1,inactive,inactive
O=C(OCC#CCSc1nnc(-c2cccc3ccccc23)o1)c1csc2ccccc12,inactive,inactive
O=C(Nc1ccc(-c2nc3ccccc3[nH]2)cc1)c1ccc2sccc2c1,inactive,inactive
COc1cc2c(s1)c1cnn(Cc3ccccc3F)c(=O)c1n2C,inactive,inactive
Cc1cc(F)ccc1S(=O)(=O)Nc1cnccc1C(=O)Nc1nc(-c2ccccc2)cs1,inactive,inactive
Cc1ccc(-c2csc(N3CCC(C(N)=O)CC3)n2)cc1,inactive,inactive
NC(=O)C1CCN(c2nc(-c3cccc(Br)c3)cs2)CC1,inactive,inactive
Cc1ccc(S(=O)(=O)Nc2ccc(C(=O)Nc3nc(-c4ccccc4)cs3)cc2Cl)cc1,inactive,inactive
Cc1nc(N2CCOCC2)c2nc(-c3ccccc3)n(CCN3CCOCC3)c2n1,inactive,inactive
